This is part of a sample that, as a whole, favours compounds with a hit. Of some 83,000 tested, about 20% had one in any assay.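 Treatment: one concentration, 48 hours, 96-well format. Scoring: percent growth, with anything below 10 considered active.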 Activity calls are given as the source filed them.
Tests used:
Assay in all cases: NCI-60 one-dose screen, 48 h (100 = growth as untreated, 0 = no growth, -100 = all killed)
Conditions in all cases: 10 µM unless noted
[1] = test system: NCI-H23 lung
[2] = test system: NCI-H226 lung
[3] = test system: NCI-H322M lung
[4] = test system: HOP-62 NSCLC
[5] = test system: NCI-H460 lung
[6] = test system: NCI-H522 lung
[7] = test system: A549/ATCC NSCLC
[8] = test system: 786-0 renal
[9] = test system: COLO 205 colon
[10] = test system: DU-145 prostate
[11] = test system: K-562 leukemia
[12] = test system: MALME-3M melanoma
[13] = test system: MDA-MB-231 breast
[14] = test system: RXF 393 renal
[15] = test system: SF-268 CNS
[16] = test system: SF-295 CNS
[17] = test system: UACC-257 melanoma
[18] = test system: HOP-92 NSCLC
[19] = test system: SF-539 CNS
[20] = test system: M14 melanoma

Measured: growth

Oc1ccc(Cl)cc1Cc1cc(Cl)ccc1O
active: [1] -12.5% | [6] 5.48%
inactive: [2] 96.7% | [3] 79.6% | [4] 70.6% | [5] 11.5% | [7] 61% | [8] 75.5% | [9] 110% | [10] 38.2% | [11] 21.1% | [12] 16.3% | [13] 23.3% | [14] 50.4% | [15] 22.5% | [16] 41.3% | [17] 41.6%

Oc1ccc(Cl)cc1C(c1cc(Cl)ccc1O)C(Cl)(Cl)Cl
inactive: [2] 22.5% | [3] 27.7% | [4] 14.1% | [7] 28.7% | [8] 15.2% | [9] 49.4% | [12] 11.9% | [15] 20.2% | [16] 10.1% | [19] 31.4% | [17] 72.1%
active: [1] -25.2% | [5] -12% | [18] -25.3% | [10] -47.8% | [11] 4.51% | [13] -63.6%

C/C=C/c1cc2c(c(=O)o1)C(=O)[C@@H](O)[C@H](C)O2
inactive: [1] 77.9% | [2] 79.6% | [3] 94.6% | [4] 101% | [5] 81.6% | [7] 97.2% | [8] 78.4% | [9] 35.6% | [10] 27.6% | [12] 19.7% | [13] 90.1% | [14] 52.7% | [15] 88.4% | [16] 96.1% | [19] 87.7% | [17] 86.7%
active: [6] -69% | [11] -4.98% | [20] -3.06%

Nc1cccc2cccc([N+](=O)[O-])c12
inactive: [1] 101% | [2] 94.8% | [3] 114% | [4] 97.8% | [5] 112% | [6] 104% | [7] 106% | [8] 100% | [9] 94.1% | [10] 118% | [12] 111% | [14] 110% | [15] 109% | [16] 95.6% | [19] 113% | [17] 100% | [20] 107%

Cc1cc(I)nc2ccccc12
inactive: [1] 95.1% | [2] 104% | [3] 102% | [4] 105% | [5] 106% | [18] 93.5% | [8] 105% | [9] 106% | [10] 120% | [11] 108% | [12] 114% | [13] 99.7% | [14] 122% | [15] 105% | [16] 101% | [19] 100% | [17] 119% | [20] 111%

O=C1C=CC(=O)N1c1ccccc1
active: [6] -51.8%
inactive: [1] 98.2% | [2] 87.7% | [3] 110% | [4] 92% | [5] 110% | [7] 102% | [8] 94.5% | [10] 109% | [11] 52.6% | [12] 101% | [13] 78.6% | [14] 88.7% | [15] 112% | [19] 100% | [17] 96.9% | [20] 94.2%

O=C1/C(=C/c2ccccc2)CCC/C1=C\c1ccccc1
inactive: [1] 88% | [2] 96% | [3] 94.9% | [4] 109% | [5] 103% | [6] 78.7% | [7] 98.8% | [8] 87.7% | [9] 127% | [10] 90% | [11] 62% | [12] 89.5% | [13] 98.9% | [14] 98% | [15] 86.9% | [16] 91.8% | [19] 111% | [17] 84.5% | [20] 64%

CCOC(=O)c1[nH]c(C#N)c(C(=O)OCC)c1C
inactive: [1] 101% | [2] 95.9% | [3] 93.6% | [4] 101% | [5] 114% | [6] 97.9% | [7] 98% | [8] 86.9% | [9] 131% | [10] 106% | [12] 109% | [13] 102% | [14] 90.5% | [15] 111% | [16] 89.3% | [19] 104% | [17] 104% | [20] 109%

COC(=O)c1nc(=S)[nH]c(C(=O)OC)c1C(=O)c1ccc(Cl)c(Cl)c1
inactive: [1] 103% | [2] 102% | [3] 107% | [4] 115% | [5] 111% | [6] 101% | [7] 105% | [8] 107% | [9] 120% | [10] 120% | [11] 113% | [12] 102% | [13] 102% | [14] 112% | [15] 111% | [16] 99.8% | [19] 102% | [17] 111% | [20] 107%

CCC1CCCCN1C(=S)N/N=C(\C)c1ccccn1 (centres undefined)
active: [2] 7.86% | [3] 8.13% | [5] -38.7% | [6] -18.6% | [7] 2.7% | [9] -37.5% | [12] -13.2% | [14] 0.202% | [15] 1.82% | [17] 0% | [20] 0.97%
inactive: [1] 20.8% | [4] 10.2% | [8] 11.3% | [10] 20.3% | [11] 12.3% | [13] 21.5% | [16] 13%

CN(C)c1ccc(/C=C/c2cc[n+](C)c(/C=C/c3ccc(N(C)C)cc3)c2)cc1
active: [3] -9.9% | [6] -20.2% | [9] -68.7% | [11] 4.82% | [12] 1.82% | [13] 8.47% | [16] -3.21% | [17] -18.8%
inactive: [1] 10.5% | [2] 34.1% | [4] 19.3% | [5] 10.6% | [7] 14.5% | [8] 22.6% | [10] 23% | [14] 28.3% | [15] 24.2% | [19] 27.1% | [20] 14.4%

Cc1cc(C)c([I+]c2c(C)cc(C)cc2C)c(C)c1
active: [1] -29.1% | [2] -1.55% | [4] -78.3% | [5] 1.11% | [6] -66.8% | [7] 6.93% | [8] -89.6% | [9] -94.4% | [12] -51.6% | [13] -55.1% | [14] -36.7% | [15] -66.9% | [16] -33.7% | [19] -74.7% | [17] -49.6% | [20] -77.6%
inactive: [3] 46.5% | [10] 14.8%

CC[n+]1ccc(Nc2ccc(NC(=O)c3ccc(Nc4cc[n+](CC)c5ccc([N+](=O)[O-])cc45)cc3)cc2)cc1
inactive: [1] 81.8% | [2] 92.8% | [3] 96.8% | [4] 92.8% | [5] 77% | [6] 65.7% | [7] 66.1% | [8] 101% | [9] 69.8% | [10] 91.9% | [11] 48.2% | [12] 40% | [13] 114% | [14] 97.9% | [15] 86.1% | [16] 59.3% | [19] 94.5% | [17] 56.2% | [20] 83.7%

Cc1c(O)ccc(SC#N)c1C
inactive: [1] 98% | [2] 109% | [3] 117% | [4] 100% | [5] 99.5% | [18] 92.2% | [7] 108% | [9] 96.9% | [10] 115% | [11] 104% | [12] 129% | [13] 84.9% | [14] 112% | [15] 87.1% | [16] 129% | [19] 94.2% | [17] 107% | [20] 97.4%

O=[N+]([O-])c1cc(-c2ccccc2)c(O)c([N+](=O)[O-])c1
active: [18] 3.74%
inactive: [1] 83.7% | [2] 82.5% | [3] 126% | [4] 92.5% | [5] 65.9% | [7] 86.8% | [10] 107% | [11] 68.9% | [12] 120% | [13] 71.3% | [14] 99.1% | [15] 79% | [19] 84.7% | [17] 94.9% | [20] 101%

Nc1cc(-c2ccccc2)ccc1O
inactive: [1] 101% | [2] 112% | [3] 87.2% | [4] 122% | [5] 102% | [6] 96.3% | [7] 65.7% | [8] 97.8% | [9] 110% | [10] 103% | [11] 59.2% | [12] 121% | [13] 82.7% | [14] 30.3% | [15] 78.2% | [16] 134% | [19] 105% | [17] 120%

CCN(CC)c1ccc(/C=C\C(=O)c2ccc(NC(C)=O)cc2)cc1
inactive: [1] 75.2% | [2] 99.6% | [3] 111% | [4] 56.2% | [5] 82.2% | [18] 70.9% | [7] 56.8% | [9] 49.4% | [10] 60.1% | [12] 117% | [13] 65.7% | [14] 79.4% | [15] 83.6% | [16] 35.6% | [19] 67.3% | [17] 78.3%

CCCCCC[C@@H](O)C/C=C\CCCCCCCC(=O)OCCOC
inactive: [1] 101% | [2] 101% | [3] 104% | [4] 88.9% | [5] 107% | [18] 79.2% | [7] 94.3% | [9] 115% | [10] 116% | [11] 137% | [13] 90% | [14] 110% | [15] 106% | [16] 131% | [19] 106% | [17] 100%
